The list is not random: actives were taken first. Their share in the collection is about 3.5%.
Rv3671c protease: inhibitors of M. tuberculosis serine protease Rv3671c; 0.048% of 320,000 active; inhibition, % at 5.96 µM; P9WHR9; AID 2606; in the data active = inhibition above about 38%;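 note: extracellular domain of Rv3671c used as enzyme; 0% = enzyme with DMSO and 100% = no enzyme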
Target sequence (P9WHR9 whole entry, looked up, the tested form may be a part): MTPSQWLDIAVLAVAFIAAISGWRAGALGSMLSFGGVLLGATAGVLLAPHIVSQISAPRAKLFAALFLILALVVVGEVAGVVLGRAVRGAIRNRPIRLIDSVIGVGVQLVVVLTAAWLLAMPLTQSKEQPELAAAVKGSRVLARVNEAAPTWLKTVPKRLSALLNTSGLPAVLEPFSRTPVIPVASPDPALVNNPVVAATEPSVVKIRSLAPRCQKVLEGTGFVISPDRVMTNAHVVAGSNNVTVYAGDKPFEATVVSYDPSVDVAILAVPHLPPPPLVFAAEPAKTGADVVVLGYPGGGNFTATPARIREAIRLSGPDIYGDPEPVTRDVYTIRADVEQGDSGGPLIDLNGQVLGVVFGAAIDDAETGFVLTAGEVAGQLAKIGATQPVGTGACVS
FadD28 binding: inhibitors of Mycobacterium tuberculosis FadD28 bisubstrate binding; FadD28 bisubstrate probe binding, fluorescence polarization; inhibition, % at 12.5 µM; 0.22% of 360,000 active; in the data active = inhibition above about 8.5%, passing the limit was not always enough
GDH-TPI inh: counter-screen for M. tuberculosis FBA inhibitors: GDH-TPI coupled enzymes. GDH-TPI coupled enzyme counterscreen, NADH absorbance. inhibition, % at 4.8 µM. 1.2% of 360,000 active. AID 588335; in the data active = inhibition above about 30%;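 note: 0% = DMSO wells and 100% = wells lacking the enzyme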
Mtb UGM inh: blocks M. tuberculosis UGM enzyme; P9WIQ1; 0.06% of 320,000 active; inhibition, % at 10 µM; purified UGM, fluorescence polarization probe displacement; in the data active = inhibition above about 10%, passing the limit was not always enough
Mtb hypoxia rep: Mtb hypoxia fluorescent reporter inhibition | M. tuberculosis hypoxia-regulated fluorescent reporter, fluorescence | fluorescence inhibition, % (test concentration not listed) | AID 1159583 | 0.1% of 300,000 active; in the data active = fluorescence inhibition mostly above about 23%, no sharp cut-off; inactive = mostly below about 17%
FBA Mtb inh: inhibitors of M. tuberculosis fructose-bisphosphate aldolase | P9WQA3 | purified M. tuberculosis FBA, fluorescence read-out | 2.3% of 360,000 active | AID 588726 | inhibition, % at 1 µM; in the data active = inhibition above about 27%;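 note: 0% = vehicle and 100% = reference inhibitor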
* hit, by the source's call.

Results for O=[N+]([O-])c1cccc(-c2ccc(C=NNc3nc(N4CCCCC4)nc(N4CCCCC4)n3)o2)c1 ?
Mtb hypoxia rep: 19

What do the screens show for `COc1ccc(CNC(=O)Nc2ccc3c(c2)c(=O)n(C)n3Cc2cc(C)cc(C)c2)cc1`?
FadD28 binding: -2; GDH-TPI inh: 11; FBA Mtb inh: 168*

What do the screens show for `C#C[C@]1(O)CC[C@H]2[C@@H]3CCC4=CC(=O)CC[C@@H]4[C@H]3CC[C@@]21C`?
Rv3671c protease: -5; FadD28 binding: -2; GDH-TPI inh: 12; Mtb UGM inh: -2; FBA Mtb inh: 5

How did CC1=C(C#N)c2nc(N)c(C#N)c(C)c2/C1=C\c1ccc(-c2ccccc2C(=O)O)o1 do in these assays?
FadD28 binding: 12*; GDH-TPI inh: 11; Mtb hypoxia rep: 11; FBA Mtb inh: -6

What do the screens show for `CCN1CCN(Cc2c(O)ccc3c(=O)c(-c4ccccc4OC)coc23)CC1`?
Rv3671c protease: 6; FadD28 binding: 0; GDH-TPI inh: 28; Mtb UGM inh: 0; Mtb hypoxia rep: 9; FBA Mtb inh: 119*

What do the screens show for `CCCC1=NN2C(=N)/C(=C\c3cc(C)n(Cc4ccccc4)c3C)C(=O)N=C2S1`?
Rv3671c protease: 3; FadD28 binding: -1; GDH-TPI inh: 17; Mtb UGM inh: -4; Mtb hypoxia rep: 9; FBA Mtb inh: 5

Results for Cc1c(CC(=O)NCC(=O)NCC(=O)O)c(=O)oc2cc3c(cc12)CCC(C)(C)O3 ?
Rv3671c protease: -3; FadD28 binding: -1; GDH-TPI inh: 22; Mtb UGM inh: -1; Mtb hypoxia rep: -5; FBA Mtb inh: 194*

Results for COc1cc(/C=C2/S/C(=N/S(=O)(=O)Cc3ccccc3)NC2=O)c([N+](=O)[O-])cc1OC ?
Rv3671c protease: 11; FadD28 binding: 4; GDH-TPI inh: 34*; Mtb UGM inh: 2; Mtb hypoxia rep: -18; FBA Mtb inh: -3

What do the screens show for `Cn1c(/C(C#N)=C/c2ccc(O)cc2)nc2ccccc21`?
Rv3671c protease: -11; FadD28 binding: -3; GDH-TPI inh: 36*; Mtb UGM inh: -2; Mtb hypoxia rep: 3; FBA Mtb inh: -10

Results for CCCSC1=N/C(=C\C=C\c2ccco2)C(=O)S1 ?
Rv3671c protease: 7; FadD28 binding: 15*; GDH-TPI inh: 11; Mtb UGM inh: -2; Mtb hypoxia rep: 0; FBA Mtb inh: -1

Results for CCCn1c(=N)c(C#N)cc2c(=O)n3cccc(C)c3nc21 ?
Rv3671c protease: 3; Mtb UGM inh: 0; Mtb hypoxia rep: -9

What do the screens show for `O=C(CC=NOCc1c(Cl)cccc1Cl)c1ccccc1`?
Mtb hypoxia rep: 5

How did COc1cc(/C=C(\C#N)C(N)=O)ccc1OCc1c(C)no[n+]1[O-] do in these assays?
Rv3671c protease: 2; FadD28 binding: -5; GDH-TPI inh: 31*; Mtb UGM inh: -2; Mtb hypoxia rep: 4; FBA Mtb inh: 0

What do the screens show for `Cc1occc1C(=O)N/N=C/C=C/c1ccc(N(C)C)cc1`?
Rv3671c protease: 3; FadD28 binding: -1; GDH-TPI inh: 26; Mtb UGM inh: 3; FBA Mtb inh: 0

Results for CCC1=C2CCC3C(=O)N(c4ccccc4)C(=O)C3C2[C@@]2(C)C(=NCC3CC3)OC(=O)N2C1=O (stereo not given in full) ?
Mtb hypoxia rep: 3

Results for O=S(=O)(O)c1cccc2c(N=Nc3ccc(O)c4ncccc34)cccc12 ?
Rv3671c protease: 27; FadD28 binding: 28*; GDH-TPI inh: 4; Mtb UGM inh: 1; Mtb hypoxia rep: 16; FBA Mtb inh: -15

Results for Oc1ccc(C=NNC(=S)Nc2ccccc2)nc1 ?
FadD28 binding: -1; GDH-TPI inh: 54*; FBA Mtb inh: 9

How did COc1ccc2cc3cc(C(=O)NCc4ccco4)oc3nc2c1 do in these assays?
Rv3671c protease: -15; FadD28 binding: -4; GDH-TPI inh: 20; Mtb UGM inh: 1; Mtb hypoxia rep: 0; FBA Mtb inh: 140*

How did Cc1ccc(C(=O)N2CCN(c3ccccc3)CC2)cc1C do in these assays?
Rv3671c protease: 2; FadD28 binding: -4; GDH-TPI inh: 4; Mtb UGM inh: -1; Mtb hypoxia rep: 20; FBA Mtb inh: 0

Results for COC(=O)c1sccc1NN=C(C)c1ccc(F)c(Cl)c1 ?
Mtb hypoxia rep: 6

Results for COC(=O)[C@@]12CCCCN1C(c1ccc(-c3ccc(C(C)=O)cc3)cc1)C1C(=O)N(C)C(=O)C12 (stereo not given in full) ?
Mtb hypoxia rep: -2

What do the screens show for `O=C(c1ccc2c3c(cccc13)CC2)C1CCCN(C(=O)c2cc[n+]([O-])cc2)C1` (stereo not given)?
Rv3671c protease: 4; FadD28 binding: -1; GDH-TPI inh: 6; Mtb UGM inh: 0; Mtb hypoxia rep: 7; FBA Mtb inh: 19

Results for CC(C)CNC(=O)/C=C/C=C/c1ccc2c(c1)OCO2 ?
Rv3671c protease: -6; FadD28 binding: 0; GDH-TPI inh: 39*; FBA Mtb inh: 8

What do the screens show for `CCN1C(=O)C2C(c3ccc(-c4ccc(F)cc4)c(OC)c3)N[C@@](C)(C(=O)OC)C2C1=O` (stereo not given in full)?
Mtb hypoxia rep: 11

How did CCN(CC)CCNC(=O)C1CCN(S(=O)(=O)c2c(C)noc2/C=C/c2ccccc2F)CC1 do in these assays?
Rv3671c protease: -6; FadD28 binding: -6; GDH-TPI inh: 15; Mtb UGM inh: -1; Mtb hypoxia rep: -4; FBA Mtb inh: 1

Results for Cc1c(Cl)c(=O)oc2cc(OC(C)C)ccc12 ?
Rv3671c protease: -11; FadD28 binding: -2; GDH-TPI inh: 25; Mtb UGM inh: 0; FBA Mtb inh: active

What do the screens show for `COc1ccc(Nc2cc(C(=O)NCc3ccco3)c3ccccc3n2)cc1`?
Rv3671c protease: -5; Mtb UGM inh: 1; Mtb hypoxia rep: 2

What do the screens show for `Cc1cc(C(F)(F)F)n(-c2nc(C(=O)NN=Cc3ccc(F)cc3)cs2)n1`?
Mtb hypoxia rep: 5

How did COC(=O)c1nn(-c2ccc3c(c2)OCO3)cc1O do in these assays?
Rv3671c protease: -2; FadD28 binding: -1; GDH-TPI inh: 0; Mtb UGM inh: -1; Mtb hypoxia rep: -4; FBA Mtb inh: 26

How did O=C(NN=Cc1ccc(-c2ccc([N+](=O)[O-])cc2)o1)C1COc2ccccc2O1 (stereo not given) do in these assays?
Mtb hypoxia rep: 7

Results for O=C(Cc1cc(=O)oc2cc(O)ccc12)NCC1CCC(C(=O)O)CC1 (stereo not given) ?
Rv3671c protease: -9; FadD28 binding: -4; GDH-TPI inh: 10; Mtb UGM inh: 0; Mtb hypoxia rep: 1; FBA Mtb inh: active

Results for CC(C)CCn1c(N)c(C(=O)OCC2CCCO2)c2nc3ccccc3nc21 (stereo not given) ?
Rv3671c protease: -135; FadD28 binding: -13; GDH-TPI inh: 8; Mtb UGM inh: 3; Mtb hypoxia rep: 9; FBA Mtb inh: 134*

How did CCc1ccc(-c2cnc3nc[nH]c(=O)c3n2)cc1 do in these assays?
Rv3671c protease: -3; FadD28 binding: -2; GDH-TPI inh: 6; Mtb UGM inh: 1; Mtb hypoxia rep: 2; FBA Mtb inh: 135*

Bioassay records as filed in PubChem BioAssay.
